# In PubChem BioAssay (NCATS):
# Results filed as inconclusive are left out. Entries that show only a call come without a potency. Activity calls are given as the source filed them. Calls come from the whole dose curve; as a rule, active = well fitted curve in the direction sought with a large enough effect; inconclusive = small, poorly fitted or top-dose-only effect, or another doubt; inactive = no such curve, though single readings can be large; an effect the other way counts as inactive or inconclusive.
# Tests used:
# [1] = target: Nuclear receptor subfamily 1 group I member 3 (Homo sapiens) (UniProt Q14994); experiment: Primary qHTS for antagonist of constitutive androstane receptor (CAR) against the NCATS DSHEA and TCM libraries (AID 1794836);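 note: HepG2 cells stably expressing hCAR with CYP2B6 luciferase reporter stimulated by CITCO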
# In short: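 Antagonist mode: CAR reporter luminescence (ONE-Glo) in HepG2-CYP2B6-hCAR cells stimulated with 48 uM CITCO (final) over 24 h at 37 C, compounds titrated; viability read first by CellTiter-Fluor fluorescence.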
# [2] = Viability counterscreen for agonist of constitutive androstane receptor (CAR) against the NCATS DSHEA and TCM libraries (AID 1794838)
# In short: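 Multiplexed counterscreen: after 24 h compound exposure with 0.75 uM PK11195, HepG2-CYP2B6-hCAR viability was quantified fluorimetrically (CellTiter-Fluor, 405/540 nm) prior to the ONE-Glo luciferase read.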
# [3] = target: Nuclear receptor subfamily 1 group I member 3 (Homo sapiens) (UniProt Q14994); experiment: Primary qHTS for agonist of constitutive androstane receptor (CAR) against the NCATS DSHEA and TCM libraries (AID 1794839); details: Potency: CAR antagonist co-added at 0.75 µM unless noted;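 note: HepG2 cells expressing human CAR with a CYP2B6 reporter plus PK11195 antagonist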
# In short: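 Concentration–response screen in HepG2-CYP2B6-hCAR cells under 0.75 µM PK11195; 24 h exposure; luminescent reporter signal with multiplexed fluorescent viability.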
# [4] = HepG2 viability counterscreen (readout 2: ATP content) against the NCATS DSHEA and TCM libraries (AID 1794840)
# In short: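 After HepG2 cells attach for ~4 h, substances are added and incubated ~24 h at 37C, 5% CO2. GF-AFC fluorescence then CellTiter-Glo luminescence give protease and ATP readouts.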
# [5] = target: Cytochrome P450 3A4 (Homo sapiens) (UniProt P08684); experiment: qHTS for inhibitors of CYP3A4 against the NCATS DSHEA and TCM libraries (AID 1919971);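 note: inhibition lowers luminescence from luciferin made by CYP3A4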
# In short: (§1)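 Luminescent P450-Glo readout. Enzyme plus pro-luciferin substrate in manufacturer buffer (typically 100 mM KPO4); 15 min RT preincubation; 1x NADPH regenerating system, 30-45 min RT in the dark; detection reagent 30 min.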
# [6] = target: Cytochrome P450 2C9 (Homo sapiens) (UniProt P11712); experiment: qHTS for inhibitors of CYP2C9 against the NCATS DSHEA and TCM libraries (AID 1919973);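 note: luminogenic pro-luciferin CYP2C9 substrate turned into luciferin with NADPH regeneration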
# In short: as §1
# [7] = target: Cytochrome P450 2C19 (Homo sapiens) (UniProt P33261); experiment: qHTS for inhibitors of CYP2C19 against the NCATS DSHEA and TCM libraries (AID 1919974);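 note: luminescence from luciferin released by CYP2C19 oxidation of a pro-luciferin substrate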
# In short: as §1
# [8] = target: Cytochrome P450 1A2 (Homo sapiens) (UniProt P05177); experiment: qHTS for inhibitors of CYPIA2 against the NCATS DSHEA and TCM libraries (AID 1919976);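 note: light from luciferin formed by CYP1A2 from a pro-luciferin substrate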
# In short: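 Human CYP1A2 with its pro-luciferin substrate in supplier buffer (typically 100 mM KPO4) was pre-incubated with compounds 15 min at RT. Reaction was started with 1x NADPH regeneration solution and run 30-45 min at RT in the dark, then luminescence was read after P450-Glo detection reagent (30 min RT).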
# [9] = KB-8-5-11 P-gp reporter qHTS against the NCATS DSHEA and TCM libraries (AID 1919977)
# In short: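 Viability of drug-resistant KB-8-5-11 cells is measured by CellTiter-Glo luminescence following roughly 72 h treatment at 37C. Substances were titrated, with bortezomib as intraplate control.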
# [10] = qHTS Counterscreen for compound interference against the NCATS DSHEA and TCM libraries (AID 1919978); details: firefly luciferase detection reagent interference, luminescence;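 note: compounds preincubated with 1 µM D-luciferin or buffer before detection reagent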
# In short: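 Interference check: test samples were incubated with D-luciferin (final 1 uM) or buffer only for 15 min, room temperature, in a qHTS titration up to 39.8 uM, then developed with detection reagent and read by luminescence.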
# [11] = Dual reporter qHTS for agonist of Pregnane X Receptor (hPXR) against the NCATS DSHEA and TCM libraries: Fluorescence readout (AID 1920058)
# In short: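 hPXR-Luc HepG2 cells (2000/well) in phenol red-free medium with charcoal-stripped FBS attached for 5 h, then were exposed to compounds for about 24 h at 37 °C. Viability was read by CellTiter-Fluor fluorescence (Ex/Em 405/540 nm) after 1 h.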
# [12] = Dual reporter qHTS for antagonist of Pregnane X Receptor (hPXR) against the NCATS DSHEA and TCM libraries: Fluorescence Readout (AID 1920061)
# In short: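 hPXR-Luc HepG2 cells exposed 24 h at 37 C to compounds with 2 uM rifampicin in antagonist mode; luciferase luminescence measured by ONE-Glo, with CellTiter-Fluor viability read beforehand.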
# [13] = target: Catechol O-methyltransferase (Homo sapiens) (UniProt P21964); experiment: Confirmatory Screen for Target Class Profiling of Small Molecule Inhibitors of Methyltransferases (AID 1745852); details: MTase-Glo luminescence, SAH detection, recombinant enzyme; measured here: COMT max response; stronger effect = lower value
# [14] = target: Guanidinoacetate N-methyltransferase (Homo sapiens) (UniProt Q14353); experiment: as above; details: MTase-Glo luminescence, SAH detection, recombinant enzyme; activity change, negative = inhibition: at 85.7 µM (top of the series) unless noted
# [15] = target: Nicotinamide N-methyltransferase (Homo sapiens) (UniProt P40261); experiment: as above; details: MTase-Glo luminescence, SAH detection, recombinant enzyme; measured here: NNMT max response; stronger effect = lower value
# [16] = target: Phenylethanolamine N-methyltransferase (Homo sapiens) (UniProt P11086); experiment: as above; details: MTase-Glo luminescence, SAH detection, recombinant enzyme; measured here: PNMT max response; stronger effect = lower value
# Phenylethanolamine N-methyltransferase (Homo sapiens), sequence (P11086 whole entry, looked up): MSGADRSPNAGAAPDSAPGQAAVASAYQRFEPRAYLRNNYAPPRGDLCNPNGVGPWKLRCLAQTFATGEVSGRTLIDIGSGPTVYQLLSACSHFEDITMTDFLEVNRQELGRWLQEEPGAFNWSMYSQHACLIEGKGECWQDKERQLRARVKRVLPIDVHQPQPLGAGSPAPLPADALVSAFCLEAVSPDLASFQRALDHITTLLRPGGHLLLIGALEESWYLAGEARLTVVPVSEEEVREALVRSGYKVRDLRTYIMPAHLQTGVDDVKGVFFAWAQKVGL
# Nuclear receptor subfamily 1 group I member 3 (Homo sapiens), sequence (Q14994 whole entry, looked up): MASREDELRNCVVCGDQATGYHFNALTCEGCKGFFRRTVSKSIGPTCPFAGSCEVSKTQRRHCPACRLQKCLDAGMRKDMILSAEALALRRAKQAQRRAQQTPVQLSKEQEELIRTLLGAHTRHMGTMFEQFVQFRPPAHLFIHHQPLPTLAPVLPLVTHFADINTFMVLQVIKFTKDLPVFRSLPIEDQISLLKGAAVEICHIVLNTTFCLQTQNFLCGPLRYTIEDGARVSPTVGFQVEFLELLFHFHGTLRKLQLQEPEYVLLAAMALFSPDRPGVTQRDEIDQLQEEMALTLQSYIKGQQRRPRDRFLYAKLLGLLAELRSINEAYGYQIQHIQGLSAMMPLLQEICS
# Catechol O-methyltransferase (Homo sapiens), sequence (P21964 whole entry, looked up): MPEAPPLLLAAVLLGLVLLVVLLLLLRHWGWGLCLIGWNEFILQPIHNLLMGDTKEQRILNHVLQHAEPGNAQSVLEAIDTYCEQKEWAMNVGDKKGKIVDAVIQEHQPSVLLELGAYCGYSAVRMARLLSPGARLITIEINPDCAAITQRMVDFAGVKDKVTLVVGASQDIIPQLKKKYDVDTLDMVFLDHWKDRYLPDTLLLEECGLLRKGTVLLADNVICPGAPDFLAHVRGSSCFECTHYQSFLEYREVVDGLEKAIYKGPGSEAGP
# Nicotinamide N-methyltransferase (Homo sapiens), sequence (P40261 whole entry, looked up): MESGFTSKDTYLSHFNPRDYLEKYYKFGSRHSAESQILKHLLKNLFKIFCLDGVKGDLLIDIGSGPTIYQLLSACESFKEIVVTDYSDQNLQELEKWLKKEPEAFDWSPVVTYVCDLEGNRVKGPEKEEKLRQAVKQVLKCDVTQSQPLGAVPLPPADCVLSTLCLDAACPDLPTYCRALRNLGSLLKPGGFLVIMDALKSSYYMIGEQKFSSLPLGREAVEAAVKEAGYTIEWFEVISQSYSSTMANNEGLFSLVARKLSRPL
# Cytochrome P450 3A4 (Homo sapiens), sequence (P08684 whole entry, looked up): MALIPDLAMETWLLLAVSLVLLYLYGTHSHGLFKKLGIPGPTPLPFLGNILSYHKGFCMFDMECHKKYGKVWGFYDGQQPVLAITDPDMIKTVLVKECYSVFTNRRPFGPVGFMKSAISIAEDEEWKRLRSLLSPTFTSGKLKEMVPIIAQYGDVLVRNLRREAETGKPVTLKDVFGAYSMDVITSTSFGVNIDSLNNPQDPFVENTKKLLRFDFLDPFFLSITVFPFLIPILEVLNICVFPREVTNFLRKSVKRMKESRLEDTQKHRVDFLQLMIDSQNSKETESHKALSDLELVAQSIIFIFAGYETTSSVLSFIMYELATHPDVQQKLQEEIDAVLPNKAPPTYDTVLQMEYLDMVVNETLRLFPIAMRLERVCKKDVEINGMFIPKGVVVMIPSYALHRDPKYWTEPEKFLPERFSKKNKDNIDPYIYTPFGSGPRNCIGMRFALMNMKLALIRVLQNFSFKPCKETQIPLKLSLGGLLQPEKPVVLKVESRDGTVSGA
# Cytochrome P450 1A2 (Homo sapiens), sequence (P05177 whole entry, looked up): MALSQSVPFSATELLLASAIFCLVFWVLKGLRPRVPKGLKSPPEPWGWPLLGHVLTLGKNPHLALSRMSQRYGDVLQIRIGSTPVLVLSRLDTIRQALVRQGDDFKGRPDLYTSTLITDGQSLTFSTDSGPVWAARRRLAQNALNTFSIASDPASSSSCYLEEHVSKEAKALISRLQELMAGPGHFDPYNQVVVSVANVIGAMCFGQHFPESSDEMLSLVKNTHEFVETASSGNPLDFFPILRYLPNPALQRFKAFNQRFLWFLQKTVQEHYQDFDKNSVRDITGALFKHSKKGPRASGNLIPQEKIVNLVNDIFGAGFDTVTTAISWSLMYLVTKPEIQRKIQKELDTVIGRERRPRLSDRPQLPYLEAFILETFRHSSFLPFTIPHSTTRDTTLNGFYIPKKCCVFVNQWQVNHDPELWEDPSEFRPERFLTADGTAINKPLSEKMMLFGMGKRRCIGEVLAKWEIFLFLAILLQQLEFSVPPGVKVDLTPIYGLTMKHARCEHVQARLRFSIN
# Cytochrome P450 2C19 (Homo sapiens), sequence (P33261 whole entry, looked up): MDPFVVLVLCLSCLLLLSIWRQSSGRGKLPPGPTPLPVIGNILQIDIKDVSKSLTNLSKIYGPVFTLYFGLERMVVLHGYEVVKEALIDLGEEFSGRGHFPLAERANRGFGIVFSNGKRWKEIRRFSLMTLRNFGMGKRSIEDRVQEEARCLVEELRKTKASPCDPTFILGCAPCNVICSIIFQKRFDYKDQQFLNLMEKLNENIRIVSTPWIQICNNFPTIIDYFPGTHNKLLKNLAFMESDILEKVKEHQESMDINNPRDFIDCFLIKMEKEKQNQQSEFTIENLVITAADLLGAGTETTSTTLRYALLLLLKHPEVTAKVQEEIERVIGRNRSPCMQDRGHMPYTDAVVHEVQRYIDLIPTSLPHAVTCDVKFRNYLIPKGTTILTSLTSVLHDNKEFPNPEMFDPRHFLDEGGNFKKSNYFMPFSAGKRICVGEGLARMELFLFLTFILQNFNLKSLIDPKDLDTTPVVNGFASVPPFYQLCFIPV
# Cytochrome P450 2C9 (Homo sapiens), sequence (P11712 whole entry, looked up): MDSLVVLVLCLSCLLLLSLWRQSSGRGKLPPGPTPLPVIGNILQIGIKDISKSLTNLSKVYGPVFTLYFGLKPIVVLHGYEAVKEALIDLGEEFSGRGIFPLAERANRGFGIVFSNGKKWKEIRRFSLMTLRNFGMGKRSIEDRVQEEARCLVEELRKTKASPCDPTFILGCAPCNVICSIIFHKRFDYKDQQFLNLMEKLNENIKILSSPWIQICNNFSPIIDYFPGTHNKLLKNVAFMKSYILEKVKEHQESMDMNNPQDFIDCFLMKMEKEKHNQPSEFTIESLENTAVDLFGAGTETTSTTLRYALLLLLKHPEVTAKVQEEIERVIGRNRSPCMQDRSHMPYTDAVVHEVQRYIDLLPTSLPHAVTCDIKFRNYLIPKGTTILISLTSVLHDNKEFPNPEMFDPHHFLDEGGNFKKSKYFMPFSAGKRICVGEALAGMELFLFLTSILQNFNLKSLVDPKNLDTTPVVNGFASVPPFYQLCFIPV
Structure (SMILES),Potency [1],outcome [2],Potency [3],outcome [4],Potency [5],Potency [6],Potency [7],Potency [8],Potency [9],max response [10],outcome [11],outcome [12],activity [13],"activity change, negative = inhibition [14]",activity [15],activity [16]
COC1=C[C@@]23CCN(C)[C@H](Cc4ccc(OC)c(O)c42)C3=CC1=O,inactive,inactive,inactive,inactive,inactive,inactive,inactive,inactive,inactive,-3.14% (inactive),inactive,inactive,–,–,–,–
CC[C@H]1CN2CC[C@H]1C[C@@H]2CNCc1ccc(-c2ccccc2)cc1,–,–,–,–,–,–,–,–,–,–,–,–,3.75%,4.44%,4.25%,-4.01%
